Reference: the supplement of paper PMC8007513
Structures can show the parent of a compound that is named as a salt. ± gives the standard error. The whole screen tested about 1,300 compounds, of which about 130 (10%) showed an effect of 50% or more. Many of the other results were omitted from the sample, so strong results are more common in it than they were.

Tested on: Trichoderma virens ATCC 9645
Assay: growth yield (OD600) with compound + IPBC relative to untreated control; higher = less growth inhibition
Settings: compound concentration: 100 uM, IPBC concentration: 200 ng/ml
Method in brief: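 Growth appears as means of duplicate screens, relative to the control containing neither agent. To obtain it, OD600 was read on a BioTek EL800 at 40 h and 72 h. The cultures were 100 μl aliquots in 96-well plates at 30 °C, holding Trichoderma virens ATCC 9645 spores at 15,000 spores ml^−1 in potato dextrose broth, library compounds at 100 μM final, and, in some wells, a biocide at 200 ng ml^−1.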

SMILES	growth yield (40 h)	growth yield (72 h)
Nc1ncnc2c1ncn2[C@@H]1O[C@H](CO)[C@@H](O)[C@@H]1O [Vidarabine] + CCCCNC(=O)OCC#CI [3-iodo-2-propynyl butylcarbamate (IPBC)]	121 ± 11%	109 ± 7.3%
CC[C@]12CCCN3CCc4c(n(c5ccccc45)[C@@](O)(C(=O)OC)C1)[C@@H]32 [Vincamine] + CCCCNC(=O)OCC#CI [3-iodo-2-propynyl butylcarbamate (IPBC)]	86.2 ± 1.4%	91 ± 1.7%
O=c1[nH]c2ccccc2n1C1CCN(CCCC(c2ccc(F)cc2)c2ccc(F)cc2)CC1 [Pimozide] + CCCCNC(=O)OCC#CI [3-iodo-2-propynyl butylcarbamate (IPBC)]	111 ± 8.3%	136 ± 2.7%
CCc1cc(C(N)=S)ccn1 [Ethionamide] + CCCCNC(=O)OCC#CI [3-iodo-2-propynyl butylcarbamate (IPBC)]	82 ± 2.5%	90.61 ± 0.63%
CC(=O)S[C@@H]1CC2=CC(=O)CC[C@]2(C)[C@H]2CC[C@@]3(C)[C@@H](CC[C@@]34CCC(=O)O4)[C@H]12 [Spironolactone] + CCCCNC(=O)OCC#CI [3-iodo-2-propynyl butylcarbamate (IPBC)]	85.3 ± 9.1%	91.1 ± 7%
C=CCN1CC[C@]23c4c5ccc(O)c4O[C@H]2C(=O)CC[C@@]3(O)[C@H]1C5 [Naloxone hydrochloride] + CCCCNC(=O)OCC#CI [3-iodo-2-propynyl butylcarbamate (IPBC)]	98.2 ± 3.5%	101 ± 3.5%
CN1C(=O)CCS(=O)(=O)C1c1ccc(Cl)cc1 (stereo not given) [Chlormezanone] + CCCCNC(=O)OCC#CI [3-iodo-2-propynyl butylcarbamate (IPBC)]	86.7 ± 3.2%	92.5 ± 1.7%
Nc1nc(=S)c2ncn([C@@H]3O[C@H](CO)[C@@H](O)[C@H]3O)c2[nH]1 [Thioguanosine] + CCCCNC(=O)OCC#CI [3-iodo-2-propynyl butylcarbamate (IPBC)]	46.1 ± 0.64%	88.3 ± 2.3%
C=C1CC[C@@]2(O)[C@H]3Cc4ccc(O)c5c4[C@@]2(CCN3CC2CC2)[C@H]1O5 [Nalmefene hydrochloride] + CCCCNC(=O)OCC#CI [3-iodo-2-propynyl butylcarbamate (IPBC)]	104 ± 15%	103 ± 8.3%
COc1cc(NS(=O)(=O)c2ccc(N)cc2)nc(OC)n1 [Sulfadimethoxine] + CCCCNC(=O)OCC#CI [3-iodo-2-propynyl butylcarbamate (IPBC)]	116.3 ± 0.95%	114 ± 1.6%
Nc1cc(-c2ccncc2)c[nH]c1=O [Amrinone] + CCCCNC(=O)OCC#CI [3-iodo-2-propynyl butylcarbamate (IPBC)]	106%	41.3%
COc1ccccc1O [Guaiacol] + CCCCNC(=O)OCC#CI [3-iodo-2-propynyl butylcarbamate (IPBC)]	94.7 ± 1.6%	98 ± 1.5%
C=C(C)[C@@H]1[C@H]2OC(=O)[C@@H]1[C@]1(O)C[C@H]3O[C@]34C(=O)O[C@H]2[C@]14C [Picrotoxinin] + CCCCNC(=O)OCC#CI [3-iodo-2-propynyl butylcarbamate (IPBC)]	96.3 ± 11%	97.1 ± 8.2%
CN1[C@@H]2C[C@@H](OC(=O)[C@H](CO)c3ccccc3)C[C@H]1[C@@H]1O[C@@H]12 [Scopolamine hydrochloride] + CCCCNC(=O)OCC#CI [3-iodo-2-propynyl butylcarbamate (IPBC)]	94.4 ± 7.9%	94.1 ± 3.5%
C[C@H]1NC(=O)NC1=O [Methylhydantoin-5-(D)] + CCCCNC(=O)OCC#CI [3-iodo-2-propynyl butylcarbamate (IPBC)]	97.4 ± 14%	95.4 ± 8.4%
CC(N)C12CC3CC(CC(C3)C1)C2 (stereo not given) [Rimantadine Hydrochloride] + CCCCNC(=O)OCC#CI [3-iodo-2-propynyl butylcarbamate (IPBC)]	82.76 ± 0.16%	89.04 ± 0.1%
CC1=C(C(=O)O)N2C(=O)[C@@H](NC(=O)[C@H](N)c3ccc(O)cc3)[C@H]2SC1 [Cefadroxil] + CCCCNC(=O)OCC#CI [3-iodo-2-propynyl butylcarbamate (IPBC)]	81.5 ± 1.8%	88.5 ± 1.5%
CN(C)[C@@H]1C(O)=C(C(N)=O)C(=O)[C@@]2(O)C(O)=C3C(=O)c4c(O)ccc(Cl)c4[C@@](C)(O)[C@H]3C[C@@H]12 [Chlortetracycline hydrochloride] + CCCCNC(=O)OCC#CI [3-iodo-2-propynyl butylcarbamate (IPBC)]	77.2 ± 0.64%	84.3 ± 2.1%
CC(C)NC[C@H](O)COc1ccc(CC(N)=O)cc1 [(S)-(-)-Atenolol] + CCCCNC(=O)OCC#CI [3-iodo-2-propynyl butylcarbamate (IPBC)]	82.8 ± 1.8%	88.2 ± 0.1%
CN(C)CCc1c[nH]c2ccc(C[C@H]3COC(=O)N3)cc12 [Zolmitriptan] + CCCCNC(=O)OCC#CI [3-iodo-2-propynyl butylcarbamate (IPBC)]	93.2 ± 4%	96.3 ± 4%

SMILES	growth yield (40 h)	growth yield (72 h)
Cc1cnc(C(=O)O)c[n+]1[O-] [Acipimox] + CCCCNC(=O)OCC#CI [3-iodo-2-propynyl butylcarbamate (IPBC)]	85.3 ± 0.48%	90.72 ± 0.1%
CCCNC(C)C(=O)Nc1ccccc1C (stereo not given) [Prilocaine hydrochloride] + CCCCNC(=O)OCC#CI [3-iodo-2-propynyl butylcarbamate (IPBC)]	86.4%	95.54 ± 0.52%
CN(C)CCCO[C@@H]1[C@H]2OC(C)(C)O[C@H]2O[C@@H]1[C@H](O)CO [Amiprilose hydrochloride] + CCCCNC(=O)OCC#CI [3-iodo-2-propynyl butylcarbamate (IPBC)]	89.4 ± 4.9%	93.3 ± 4.6%
CC(=O)Oc1ccccc1C(=O)O [Acetylsalicylic acid] + CCCCNC(=O)OCC#CI [3-iodo-2-propynyl butylcarbamate (IPBC)]	107 ± 4.9%	104 ± 5.5%
COc1cccc(OC)c1C(=O)N[C@@H]1C(=O)N2[C@@H]1SC(C)(C)[C@@H]2C(=O)O [Methicillin sodium] + CCCCNC(=O)OCC#CI [3-iodo-2-propynyl butylcarbamate (IPBC)]	89.3%	90.7 ± 2%
Cc1[nH]c(=O)c(C#N)cc1-c1ccncc1 [Milrinone] + CCCCNC(=O)OCC#CI [3-iodo-2-propynyl butylcarbamate (IPBC)]	89.11 ± 0.48%	92.9 ± 1.9%
Fc1ccc(C(OCCN2CCN(CCCc3ccccc3)CC2)c2ccc(F)cc2)cc1 + CCCCNC(=O)OCC#CI [3-iodo-2-propynyl butylcarbamate (IPBC)]	13.3 ± 4.8%	65.3 ± 6.4%
COc1ccc(C(=O)c2ccccc2)c(O)c1 [Oxybenzone] + CCCCNC(=O)OCC#CI [3-iodo-2-propynyl butylcarbamate (IPBC)]	45.3 ± 4.9%	71.1 ± 6.1%
COc1ccc(C(=O)CC(=O)c2ccc(C(C)(C)C)cc2)cc1 [Avobenzone] + CCCCNC(=O)OCC#CI [3-iodo-2-propynyl butylcarbamate (IPBC)]	67.83 ± 0.16%	71.84 ± 0.1%
C[N+]1(C)CCOC(O)(c2ccc(-c3ccc(C4(O)C[N+](C)(C)CCO4)cc3)cc2)C1 (stereo not given) [Hemicholinium bromide] + CCCCNC(=O)OCC#CI [3-iodo-2-propynyl butylcarbamate (IPBC)]	19.1 ± 0.64%	69.4 ± 1.5%
C[C@H](Cc1cc2c(c(C(N)=O)c1)N(CCCO)CC2)NCCOc1ccccc1OCC(F)(F)F [Silodosin] + CCCCNC(=O)OCC#CI [3-iodo-2-propynyl butylcarbamate (IPBC)]	87 ± 1.3%	92.6 ± 0.94%
O=C(O)c1cc(-c2ccc(F)cc2F)ccc1O [Diflunisal] + CCCCNC(=O)OCC#CI [3-iodo-2-propynyl butylcarbamate (IPBC)]	57.8 ± 1.6%	80.65 ± 0.32%
CC[N+](C)(CC)CCOC(=O)C1c2ccccc2Oc2ccccc21 [Methantheline bromide] + CCCCNC(=O)OCC#CI [3-iodo-2-propynyl butylcarbamate (IPBC)]	82 ± 1.9%	88.5 ± 2.1%
Nc1ccc(C(=O)O)c(O)c1 [4-aminosalicylic acid] + CCCCNC(=O)OCC#CI [3-iodo-2-propynyl butylcarbamate (IPBC)]	87.36 ± 0.32%	94.18 ± 0.42%
CC(C)[C@H](N)C(=O)OCCOCn1cnc2c(=O)nc(N)[nH]c21 [Valacyclovir hydrochloride] + CCCCNC(=O)OCC#CI [3-iodo-2-propynyl butylcarbamate (IPBC)]	86.7 ± 3.2%	96.4 ± 2.6%
C[C@]12CC[C@H]3[C@@H](CCC4=CC(=O)CC[C@@H]43)[C@@H]1CC[C@@H]2O [Nandrolone] + CCCCNC(=O)OCC#CI [3-iodo-2-propynyl butylcarbamate (IPBC)]	61.2 ± 3.3%	83.7 ± 4.8%
Nc1nc(F)nc2c1ncn2[C@@H]1O[C@H](CO)[C@@H](O)[C@@H]1O [Fludarabine] + CCCCNC(=O)OCC#CI [3-iodo-2-propynyl butylcarbamate (IPBC)]	85.3 ± 2.4%	86.6 ± 1.1%
COc1ccc(C(=O)c2ccccc2O)c(O)c1 [Dioxybenzone] + CCCCNC(=O)OCC#CI [3-iodo-2-propynyl butylcarbamate (IPBC)]	23.67 ± 0.16%	48.35 ± 0.1%
Clc1ccc(C(OCCN2CCCCC2)c2ccccc2)cc1 (stereo not given) [Cloperastine hydrochloride] + CCCCNC(=O)OCC#CI [3-iodo-2-propynyl butylcarbamate (IPBC)]	78.6 ± 0.79%	95.1 ± 2%
O=C(Nc1ccc([N+](=O)[O-])cc1Cl)c1cc(Cl)ccc1O [Niclosamide] + CCCCNC(=O)OCC#CI [3-iodo-2-propynyl butylcarbamate (IPBC)]	83.7 ± 2.4%	90.4 ± 2.5%
